Drawing on PubChem BioAssay, this text covers composite z-score and z-score for five compounds.

A short description of experiment [1]: small molecules captured by biotinylated probe aFSTL3 – biochemical, small-molecule microarray, fluorescence 635/667, stem cell growth factor project, primary screen (AID 1064).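 Also: measures binding of the biotinylated anti-FSTL3 antibody to printed compounds.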 Conditions: higher = more signal.
Experiment [2] in a line: binders from COS7 lysate, DM2A8 probe, primary screen, torsin A project, cell lysate, small-molecule microarray, fluorescence 635/667 (AID 1065). Conditions: higher = more signal, COS7 lysate expressing mutant human TOR1A.
Experiment [3] can be described thus: small molecules captured by biotinylated probe aFGF2 – biochemical, small-molecule microarray, fluorescence 635/667, stem cell growth factor project, primary screen (AID 1067).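 Also: measures binding of biotinylated aFGF2 protein to printed compounds on slides; z-score merges feature fluorescence and signal-to-noise across triplicate slides.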 Conditions: higher = more signal.
Experiment [4] in a line: small molecules captured by biotinylated probe aFGF10 – biochemical, small-molecule microarray, fluorescence 635/667, stem cell growth factor project, primary screen (AID 1071).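 Also: score merges 667 nm spot intensity and signal to noise from triplicate slides.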 The conditions noted are these: higher = more signal.
Experiment [5] has as its target Neurogenic locus notch homolog protein 2 (Homo sapiens) (UniProt Q04721). Nature of the experiment: small molecules binding Notch2 protein – biochemical, small-molecule microarray, 635 nm fluorescence, stem cell growth factors, primary screen (AID 1073). The conditions noted are these: higher = more signal.
The target of experiment [6] is Pro-neuregulin-1, membrane-bound isoform (Homo sapiens) (UniProt Q02297). Nature of the experiment: small molecules binding neuregulin-1 protein – biochemical, small-molecule microarray, fluorescence 635/667, psychiatric disease protein project, primary screen (AID 1075).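 Also: score combines 667 nm spot fluorescence with signal to noise.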 Conditions: NRG1 binding, 635 nm fluorescence, higher = more signal.
Sequence of Pro-neuregulin-1, membrane-bound isoform (Homo sapiens) (Q02297 whole entry, looked up, the tested form may be a part, canonical isoform): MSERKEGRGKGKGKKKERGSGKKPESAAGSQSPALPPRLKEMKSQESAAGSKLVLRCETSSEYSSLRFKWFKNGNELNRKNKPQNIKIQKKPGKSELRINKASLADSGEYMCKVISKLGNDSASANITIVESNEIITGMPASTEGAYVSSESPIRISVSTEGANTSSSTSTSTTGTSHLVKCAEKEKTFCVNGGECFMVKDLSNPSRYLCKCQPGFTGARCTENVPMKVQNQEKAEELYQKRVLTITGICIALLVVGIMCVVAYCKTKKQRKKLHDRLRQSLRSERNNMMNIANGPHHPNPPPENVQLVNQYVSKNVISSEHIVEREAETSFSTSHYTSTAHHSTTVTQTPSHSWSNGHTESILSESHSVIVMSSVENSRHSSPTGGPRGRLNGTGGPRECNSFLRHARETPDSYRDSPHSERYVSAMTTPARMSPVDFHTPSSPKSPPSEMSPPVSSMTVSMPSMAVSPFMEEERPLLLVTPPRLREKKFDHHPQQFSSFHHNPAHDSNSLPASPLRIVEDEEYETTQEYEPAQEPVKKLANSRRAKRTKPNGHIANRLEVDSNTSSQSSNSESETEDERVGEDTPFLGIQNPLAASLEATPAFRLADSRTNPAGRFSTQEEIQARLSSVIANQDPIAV
Experiment [7] relates to Neuregulin-1 EGF-like domain. Nature of the experiment: small molecules binding NRG1 EGF domain – biochemical, small-molecule microarray, 635 nm fluorescence, primary screen (AID 1081).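 Also: binding of the protein to compounds printed on small-molecule microarray slides.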 Conditions: higher = more signal.
The nature of experiment [8]: FRG1 expression reporter modulators in myotubes – cell-based, C2C12 myotubes, firefly/Renilla luciferase, luminescence, FRG1 inhibition for FSHD, primary screen (AID 1084). The conditions noted are these: FRG1 promoter luciferase, higher = more signal, called active from +8 up or from −8 down.
A short description of experiment [9]: small molecules captured by biotinylated probe aFST – biochemical, small-molecule microarray, fluorescence 635/667, stem cell growth factor project, primary screen (AID 1086).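 Also: score merges 667 nm fluorescence with signal-to-noise of each printed compound spot.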 Conditions: higher = more signal.
Experiment [10] can be described thus: binders of probe aHhip on microarray, primary screen, stem cell growth factor project, biochemical, small-molecule microarray, fluorescence 635/667 (AID 1087).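 Also: score merges spot fluorescence at 667nm with spot signal to noise ratio.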 Conditions: higher = more signal.
The test system of experiment [11] is PRMT1 (protein arginine N-methyltransferase 1). Nature of the experiment: small molecules binding arginine methyltransferase PRMT1 – biochemical, small-molecule microarray, 635 nm fluorescence, primary screen (AID 1088).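 Also: binding of Prmt1 protein to compounds spotted on small-molecule microarray slides.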 The conditions noted are these: higher = more signal.
Experiment [12] in a line: growth effects on S. cerevisiae YJM789 – YJM789 clinical isolate, OD600, 24 h, basal, primary screen (AID 1089).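 Also: growth of clinical yeast isolate S. cerevisiae YJM 789 seeded 1000 cells per well; test concentration not given here.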 Conditions: higher = more signal, called active from +8 up or from −8 down.
The nature of experiment [13]: S. pombe growth modifiers, basal conditions – strain 972, OD600, 24 h, no modulator, primary screen (AID 1090).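 Also: basal condition with compound alone and no growth modifier present; test concentration not given here.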 Conditions: S. pombe 972 growth, higher = more signal, called active from +8 up or from −8 down.
Experiment [14] is described as follows: budding yeast growth modifiers under rapamycin – strain BY4716, OD600, 96 h, primary screen (AID 1091). Also: test concentration not given here. The conditions noted are these: S. cerevisiae BY4716 + rapamycin, higher = more signal, called active from +8 up or from −8 down.
The target in experiment [15] is Torsin-1A-interacting protein 2 (Homo sapiens) (UniProt Q8NFQ8). The experiment is described as follows: small molecules binding lysate-expressed LULL1 – cell lysate, human LULL1 lysate, 635/667 nm fluorescence, primary screen (AID 1092).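 Also: probe is lysate of COS7 cells overexpressing human LULL1; score merges per-feature 667 nm fluorescence with signal-to-noise.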 Conditions: small-molecule microarray, hLULL1 lysate binding, 635 nm fluorescence; higher = more signal.
Sequence of Torsin-1A-interacting protein 2 (Homo sapiens) (Q8NFQ8 whole entry, looked up): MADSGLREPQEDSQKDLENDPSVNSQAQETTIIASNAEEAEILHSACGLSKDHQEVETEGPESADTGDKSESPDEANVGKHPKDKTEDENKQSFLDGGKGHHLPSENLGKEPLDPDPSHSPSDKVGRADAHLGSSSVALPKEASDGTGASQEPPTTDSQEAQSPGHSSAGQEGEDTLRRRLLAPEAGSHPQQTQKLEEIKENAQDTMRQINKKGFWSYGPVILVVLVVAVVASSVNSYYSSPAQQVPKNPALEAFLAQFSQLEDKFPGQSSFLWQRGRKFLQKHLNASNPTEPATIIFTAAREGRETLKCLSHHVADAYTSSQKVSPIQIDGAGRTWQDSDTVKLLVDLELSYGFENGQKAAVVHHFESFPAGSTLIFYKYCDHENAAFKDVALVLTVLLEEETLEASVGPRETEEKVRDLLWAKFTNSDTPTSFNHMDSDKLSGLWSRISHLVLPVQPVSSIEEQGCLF
A short description of experiment [16]: optical density change of DRC41 E. coli – strain DRC41, OD650, 24 h, E. coli filamentation project, primary screen (AID 1093).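 Also: MC1000 strain lacking acrAB efflux and sulA so SOS filamentation is blocked; test concentration not given here.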 Conditions: E. coli DRC41 growth, higher = more signal, called active from +8 up or from −8 down.
Experiment [17] can be described thus: probe aLefty2 binding to arrayed compounds – biochemical, biotinylated probe, 635/667 nm fluorescence, primary screen (AID 1094).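 Also: score merges spot fluorescence near 667 nm with spot signal-to-noise ratio.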 Conditions: small-molecule microarray, higher = more signal.
The subject of experiment [18] is Noggin (protein binding on small-molecule microarray). The experiment is described as follows: small molecules binding Noggin protein – biochemical, 635/667 nm fluorescence, primary screen (AID 1095).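 Also: score merges 667 nm feature fluorescence with signal to noise over triplicate slides.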 The conditions noted are these: 635 nm fluorescence, higher = more signal.
Experiment [19] addresses Neurogenic locus notch homolog protein 3 (Homo sapiens) (UniProt Q9UM47). Nature of the experiment: small molecules binding NOTCH3 protein – biochemical, 635/667 nm fluorescence, primary screen (AID 1096). Conditions: small-molecule microarray, 635 nm fluorescence, higher = more signal.
Experiment [20] in a line: probe aEGFR binding to arrayed compounds – biochemical, biotinylated probe, 635/667 nm fluorescence, primary screen (AID 1097).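 Also: probe is a biotinylated anti-EGFR antibody binding compounds printed on slides; score combines fluorescence near 667 nm and signal to noise of each spot.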 The conditions noted are these: small-molecule microarray, higher = more signal.

The source made the active and inactive calls.

Sequence of Neurogenic locus notch homolog protein 3 (Homo sapiens) (Q9UM47 whole entry, looked up): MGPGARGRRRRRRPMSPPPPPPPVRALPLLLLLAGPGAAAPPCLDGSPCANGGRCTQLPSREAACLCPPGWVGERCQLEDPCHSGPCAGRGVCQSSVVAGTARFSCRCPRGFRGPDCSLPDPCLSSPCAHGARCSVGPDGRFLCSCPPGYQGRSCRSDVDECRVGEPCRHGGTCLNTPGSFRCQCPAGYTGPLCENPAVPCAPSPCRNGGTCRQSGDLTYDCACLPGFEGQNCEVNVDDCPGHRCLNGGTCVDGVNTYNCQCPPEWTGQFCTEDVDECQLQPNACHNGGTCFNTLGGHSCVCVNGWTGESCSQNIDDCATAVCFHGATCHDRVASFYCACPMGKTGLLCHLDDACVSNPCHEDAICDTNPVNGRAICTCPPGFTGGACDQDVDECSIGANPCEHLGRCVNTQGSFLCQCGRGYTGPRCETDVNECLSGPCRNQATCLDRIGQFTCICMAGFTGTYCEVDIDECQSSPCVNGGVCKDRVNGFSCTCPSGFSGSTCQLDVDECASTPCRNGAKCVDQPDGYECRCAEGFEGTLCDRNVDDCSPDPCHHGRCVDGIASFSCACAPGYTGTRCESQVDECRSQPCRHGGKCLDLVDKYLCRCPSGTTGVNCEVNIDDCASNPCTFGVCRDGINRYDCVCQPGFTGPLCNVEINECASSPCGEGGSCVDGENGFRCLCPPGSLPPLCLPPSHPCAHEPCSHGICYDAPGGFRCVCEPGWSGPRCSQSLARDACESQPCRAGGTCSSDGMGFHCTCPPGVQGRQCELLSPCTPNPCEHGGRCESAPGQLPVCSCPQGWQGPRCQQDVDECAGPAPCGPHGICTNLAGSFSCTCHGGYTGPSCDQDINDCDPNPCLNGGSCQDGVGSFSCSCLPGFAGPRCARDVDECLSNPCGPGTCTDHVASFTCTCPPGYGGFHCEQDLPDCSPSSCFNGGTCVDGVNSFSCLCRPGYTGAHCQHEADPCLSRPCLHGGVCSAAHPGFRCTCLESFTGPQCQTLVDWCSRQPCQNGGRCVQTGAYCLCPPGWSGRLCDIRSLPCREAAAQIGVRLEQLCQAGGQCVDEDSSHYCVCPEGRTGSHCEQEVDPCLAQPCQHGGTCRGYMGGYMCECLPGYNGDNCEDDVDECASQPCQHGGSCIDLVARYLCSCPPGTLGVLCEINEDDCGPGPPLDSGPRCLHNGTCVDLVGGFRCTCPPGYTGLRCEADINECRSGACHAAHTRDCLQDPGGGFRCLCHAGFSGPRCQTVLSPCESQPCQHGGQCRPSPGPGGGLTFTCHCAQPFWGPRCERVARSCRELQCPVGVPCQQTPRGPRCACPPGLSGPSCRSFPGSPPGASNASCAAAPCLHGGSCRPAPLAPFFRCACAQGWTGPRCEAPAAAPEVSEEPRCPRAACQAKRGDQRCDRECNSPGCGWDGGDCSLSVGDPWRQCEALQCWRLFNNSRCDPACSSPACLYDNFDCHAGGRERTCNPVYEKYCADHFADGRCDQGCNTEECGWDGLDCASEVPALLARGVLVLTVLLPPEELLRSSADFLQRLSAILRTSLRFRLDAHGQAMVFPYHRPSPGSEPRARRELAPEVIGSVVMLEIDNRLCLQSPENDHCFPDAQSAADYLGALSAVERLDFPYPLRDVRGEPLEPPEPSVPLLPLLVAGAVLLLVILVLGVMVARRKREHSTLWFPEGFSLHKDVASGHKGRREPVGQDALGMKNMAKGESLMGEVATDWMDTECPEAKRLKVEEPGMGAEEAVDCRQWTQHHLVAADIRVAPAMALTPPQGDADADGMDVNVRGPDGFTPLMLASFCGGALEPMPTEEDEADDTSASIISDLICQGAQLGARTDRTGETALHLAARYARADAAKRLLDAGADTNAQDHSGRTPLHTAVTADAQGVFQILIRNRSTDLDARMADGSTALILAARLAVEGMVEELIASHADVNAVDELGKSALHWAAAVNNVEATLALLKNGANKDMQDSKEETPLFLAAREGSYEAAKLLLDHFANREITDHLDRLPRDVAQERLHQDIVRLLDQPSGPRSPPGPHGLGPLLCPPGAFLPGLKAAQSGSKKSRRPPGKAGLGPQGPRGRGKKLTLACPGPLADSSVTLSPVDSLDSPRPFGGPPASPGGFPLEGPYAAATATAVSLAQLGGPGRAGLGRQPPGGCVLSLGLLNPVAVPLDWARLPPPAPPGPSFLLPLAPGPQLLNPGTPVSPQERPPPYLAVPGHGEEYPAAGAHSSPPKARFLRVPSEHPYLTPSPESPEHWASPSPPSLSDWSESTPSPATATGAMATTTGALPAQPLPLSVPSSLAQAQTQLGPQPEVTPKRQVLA

For the compound `C=CCC(OC(C)=O)[C@@H]1[C@@H](N(Cc2cc3ccccc3o2)C(=O)c2ccc(-c3ccccc3)cc2)c2cc(OCCCO)ccc2N1C(=O)c1ccc2ccccc2n1` (stereo not given in full), the composite z-score in [1] is -0.128; in experiment [2], -0.0562; in experiment [3] it was -0.128; in [4], 0.0599; in experiment [5] it was -0.234; in experiment [6], 0.0289. Further, the composite z-score in experiment [7] was -0.464; in experiment [9] it was 0.268; in experiment [10], 0.417; in experiment [11], -0.766; in experiment [15] it was 0.607; in [17], -0.072. Further, the composite z-score is 0.0917 in experiment [18], -0.781 in [19] and -0.0151 in [20]. The z-score is -1.47 (inactive) in [8]; 0.806 (inactive) in experiment [12]; 0.0887 (inactive) in experiment [13]; 1.16 (inactive) in [14]; 0.859 (inactive) in [16].
With `NC(=O)NCC#Cc1ccc2c(c1)[C@]1(C(=O)N2)[C@H](C(=O)N2CCCCCCC2)[C@H]2C(=O)O[C@H](c3ccccc3)[C@H](c3ccccc3)N2[C@@H]1c1ccc(O)cc1`, the composite z-score in experiment [1] stood at 3.57; in experiment [2], 0.346; in experiment [3], 0.688; in experiment [4], 0.8; in experiment [5], 0.879; in [6], 0.94. In addition, the composite z-score in experiment [7] came to 0.947; in experiment [9], 2.99; in experiment [10] it was 2.75; in [11] it was 1.55; in experiment [15] it was 2.56; in [17], 1.65. Also, the composite z-score came to 1.85 in experiment [18], 1.15 in experiment [19] and 0.944 in [20]. For the same compound, the z-score in [8] was 0.805 (inactive); in experiment [12], 0.463 (inactive); in experiment [13], 1.06 (inactive); in experiment [14], 1.47 (inactive); in experiment [16] it was -0.284 (inactive).
As to `COCCOC(=O)N1C(=O)[C@@]2(c3cc(C#CC4=CCCCC4)ccc31)[C@H](c1ccccc1OCCO)N1[C@H](c3ccccc3)[C@H](c3ccccc3)OC(=O)[C@H]1[C@@H]2C(N)=O`, the composite z-score in experiment [1] was -0.42; in experiment [2], 0.599; in experiment [3] it was 0; in experiment [4] it was 0.525; in experiment [5] it was 0.931; in experiment [6], -0.253. For the same compound, the composite z-score in experiment [7] was 1.05; in experiment [9], 0.366; in experiment [10], -0.217; in experiment [11], 1.56; in [15] it was 1.66; in experiment [17] it was -0.107. Also, the results for the composite z-score in [18], in [19] and in experiment [20] were 1.39, 1.1 and -0.0211, respectively. The z-score is -0.89 (inactive) in experiment [8]; 0.05 (inactive) in experiment [12]; -0.96 (inactive) in experiment [13]; 1.69 (inactive) in [14]; 2.66 (inactive) in [16].
With `O=c1cccc(-c2ccccc2C(F)(F)F)o1`, the composite z-score in experiment [1] was 0.912; in [2], -0.0924; in experiment [3], 0.409; in [4] it was -0.331; in experiment [5], -0.489; in [6], -0.168. Moreover, the composite z-score was 0.381 in experiment [7]; 0.862 in experiment [9]; 0.173 in experiment [10]; -0.205 in [11]; 1.08 in experiment [15]; 0.659 in experiment [17]. The composite z-score in experiment [18] was -0.798; in experiment [19] it was -0.85; in experiment [20], 0.323. The z-score was 0.364 (inactive) in [8]; -0.35 (inactive) in experiment [12]; -0.392 (inactive) in experiment [13]; 0.591 (inactive) in [14]; -0.582 (inactive) in experiment [16].
For the compound `CCCC[C@@H](O)C1=C(COC)Cn2c(=O)n(-c3ccccc3)c(=O)n2[C@H]1CO`, the composite z-score in [1] was -0.306; in [2] it was -0.191; in [3], -0.226; in experiment [4], 0.13; in experiment [5] it was -0.167; in [6] it was -0.43. The composite z-score in [7] was -0.336; in experiment [9], -0.292; in experiment [10], -0.236; in experiment [11] it was -0.0379; in [15] it was -0.0333; in experiment [17], -0.246. For the same compound, the composite z-score is -0.102 in experiment [18], -0.62 in experiment [19] and -0.203 in experiment [20]. Also, the z-score in experiment [8] was -1.12 (inactive); in experiment [12], -1.48 (inactive); in experiment [13], -1.13 (inactive); in experiment [14] it was -0.721 (inactive); in experiment [16], 2.84 (inactive).
